About 83,000 compounds went through this panel and 20% of them were active in at least one assay; those are over-represented in the sample as a whole.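 How to read the values: 0–100, growth inhibition (40 = 60% inhibited); 0, no net growth; -100 to 0, cell death (-40 = 40% of starting cells died; -100 = all dead).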 Calls of active or inactive are those of the source. Rule for the calls: active = growth percent below 10; inactive = the rest.
Legend:
Assay in all cases: NCI-60 one-dose screen, 48 h (100 = growth as untreated, 0 = no growth, -100 = all killed)
HCT-15 colon = conditions: 10 µM unless noted
HT29 colon = conditions: 10 µM unless noted
SNB-75 CNS = conditions: 10 µM unless noted
SNB-19 CNS = conditions: 10 µM unless noted
U251 CNS = conditions: 10 µM unless noted
PC-3 prostate = conditions: 10 µM unless noted
SK-MEL-5 melanoma = conditions: 10 µM unless noted
SK-MEL-28 melanoma = conditions: 10 µM unless noted
SK-MEL-2 melanoma = conditions: 10 µM unless noted
EKVX NSCLC = conditions: 10 µM unless noted
SN12C renal = conditions: 10 µM unless noted
UO-31 renal = conditions: 10 µM unless noted
TK-10 renal = conditions: 10 µM unless noted
ACHN renal = conditions: 10 µM unless noted
CAKI-1 renal = conditions: 10 µM unless noted
A498 renal = conditions: 10 µM unless noted
CCRF-CEM leukemia = conditions: 10 µM unless noted
MOLT-4 leukemia = conditions: 10 µM unless noted
UACC-62 melanoma = conditions: 10 µM unless noted
LOX IMVI melanoma = conditions: 10 µM

Measured: growth

Nc1nc(C(F)(F)F)cs1
inactive: HCT-15 colon 104% | HT29 colon 112% | SNB-75 CNS 91.7% | SNB-19 CNS 105% | U251 CNS 103% | PC-3 prostate 102% | SK-MEL-5 melanoma 104% | SK-MEL-28 melanoma 110% | SK-MEL-2 melanoma 108% | EKVX NSCLC 94.5% | SN12C renal 111% | UO-31 renal 93.8% | TK-10 renal 98.1% | ACHN renal 113% | CAKI-1 renal 96.7% | A498 renal 114% | CCRF-CEM leukemia 109% | MOLT-4 leukemia 112%

CNS(=O)(=O)c1ccc(Nc2ccc(C(F)(F)F)cc2)c(-c2cn(C)cn2)c1
inactive: HCT-15 colon 34.5% | HT29 colon 49.6% | SNB-75 CNS 90.9% | SNB-19 CNS 49.5% | U251 CNS 51.1% | PC-3 prostate 57.6% | SK-MEL-5 melanoma 60.1% | UACC-62 melanoma 37.1% | SK-MEL-28 melanoma 74.8% | SK-MEL-2 melanoma 63.8% | EKVX NSCLC 49% | SN12C renal 41.9% | TK-10 renal 46.6% | ACHN renal 48.9% | CAKI-1 renal 60.8% | A498 renal 50.7% | CCRF-CEM leukemia 51.2% | MOLT-4 leukemia 37.1%
active: UO-31 renal 9.13%

COc1cccc(-c2c(C#N)c(-c3ccc(Cl)cc3)nc3n[nH]c(-c4ccc(Cl)cc4)c23)c1
active: HCT-15 colon 9.74% | MOLT-4 leukemia 2.7%
inactive: HT29 colon 27.9% | SNB-75 CNS 56.3% | SNB-19 CNS 68.2% | U251 CNS 48.5% | PC-3 prostate 23.9% | SK-MEL-5 melanoma 30.9% | UACC-62 melanoma 61.3% | SK-MEL-2 melanoma 53.1% | EKVX NSCLC 33.9% | SN12C renal 44.8% | UO-31 renal 35.2% | TK-10 renal 71.8% | ACHN renal 56.2% | CAKI-1 renal 39.1% | A498 renal 100% | CCRF-CEM leukemia 23.7%

Cn1cc(-c2nnc(N)nc2-c2c[nH]c3ccccc23)c2cccnc21
inactive: HCT-15 colon 28.9% | HT29 colon 17.2% | SNB-75 CNS 28.5% | SNB-19 CNS 51.6% | U251 CNS 41.6% | PC-3 prostate 57.8% | SK-MEL-5 melanoma 24.4% | UACC-62 melanoma 33.9% | SK-MEL-28 melanoma 55% | SK-MEL-2 melanoma 24.3% | EKVX NSCLC 62.3% | SN12C renal 50.6% | UO-31 renal 48% | TK-10 renal 91.5% | ACHN renal 56.9% | CAKI-1 renal 43.2% | A498 renal 86.4% | CCRF-CEM leukemia 34.6% | MOLT-4 leukemia 26.7%

CCCCCCCS(=O)(=O)N1CCCC(C(=O)Nc2nc3ccc(NC(=O)c4ccc(F)c(OC)c4F)cc3s2)C1 (stereo not drawn)
inactive: HCT-15 colon 59.6% | HT29 colon 60.2% | SNB-75 CNS 64.7% | SNB-19 CNS 31.9% | U251 CNS 38.6% | PC-3 prostate 40.3% | SK-MEL-5 melanoma 55% | LOX IMVI melanoma 34% | SK-MEL-28 melanoma 74.2% | SK-MEL-2 melanoma 58.9% | EKVX NSCLC 55.7% | SN12C renal 51.3% | UO-31 renal 67.9% | TK-10 renal 85.9% | ACHN renal 53% | CAKI-1 renal 59% | A498 renal 89.4% | CCRF-CEM leukemia 50.2% | MOLT-4 leukemia 59.7%

COc1ccc2[nH]cc(-c3nnc(N)nc3-c3c[nH]c4ncc(Br)cc34)c2c1
inactive: HCT-15 colon 90.8% | HT29 colon 96.7% | SNB-75 CNS 93.5% | SNB-19 CNS 91% | U251 CNS 76.1% | PC-3 prostate 110% | SK-MEL-5 melanoma 91.1% | UACC-62 melanoma 80.1% | SK-MEL-2 melanoma 104% | EKVX NSCLC 82.6% | SN12C renal 77.1% | UO-31 renal 65.9% | TK-10 renal 101% | ACHN renal 59% | CAKI-1 renal 70% | A498 renal 87.7% | CCRF-CEM leukemia 88.9% | MOLT-4 leukemia 70.8%

COc1cc(C2CC(c3cc(OC)c(OC)c(OC)c3)=NN2C(C)=O)ccc1OCc1ccc(F)cc1 (stereo not drawn)
inactive: HCT-15 colon 42.5% | HT29 colon 28.1% | SNB-75 CNS 79.5% | SNB-19 CNS 60.9% | U251 CNS 59.9% | PC-3 prostate 27.7% | SK-MEL-5 melanoma 29.7% | UACC-62 melanoma 52% | SK-MEL-28 melanoma 73.2% | SK-MEL-2 melanoma 69.5% | EKVX NSCLC 59.4% | SN12C renal 53.9% | UO-31 renal 29.7% | TK-10 renal 50.5% | ACHN renal 59.2% | CAKI-1 renal 53.2% | A498 renal 59.4% | CCRF-CEM leukemia 59.9% | MOLT-4 leukemia 30.6%

CNC(=O)c1cccc(NC(=O)c2ccc3c(c2)nnn3/C(C#N)=C/c2ccccn2)c1
active: HCT-15 colon -31.3% | HT29 colon -84.4% | U251 CNS -12.4% | PC-3 prostate 2.89% | SK-MEL-5 melanoma -13.4% | UACC-62 melanoma -86.6% | SK-MEL-28 melanoma -76.6% | SK-MEL-2 melanoma -60.7% | EKVX NSCLC -30.5% | SN12C renal -15.8% | UO-31 renal -7.22% | TK-10 renal -25.4% | ACHN renal -24.2% | CCRF-CEM leukemia -24.5% | MOLT-4 leukemia -19.2%
inactive: SNB-75 CNS 73% | SNB-19 CNS 71% | CAKI-1 renal 25.7% | A498 renal 115%

CCOc1ccc(-c2c(C#N)c(-c3ccc(Cl)cc3)nc3n[nH]c(-c4ccc(Cl)cc4)c23)cc1OC
inactive: HCT-15 colon 19.6% | HT29 colon 34.2% | SNB-75 CNS 58.5% | SNB-19 CNS 77% | U251 CNS 62.9% | PC-3 prostate 28% | SK-MEL-5 melanoma 28.2% | UACC-62 melanoma 68.5% | SK-MEL-28 melanoma 60.2% | SK-MEL-2 melanoma 64% | EKVX NSCLC 26.6% | SN12C renal 69.2% | UO-31 renal 33.2% | TK-10 renal 90% | ACHN renal 53.4% | CAKI-1 renal 53.1% | A498 renal 114%
active: MOLT-4 leukemia -3.16%

COC(=O)C[C@](O)(CCCC(C)(C)O)C(=O)O[C@H]1C(OC)=C[C@@]23CCCN2CCc2cc4c(cc2[C@@H]13)OCO4
inactive: UO-31 renal 30.6%
active: HCT-15 colon 0.83% | HT29 colon -48.3% | SNB-75 CNS -48.9% | SNB-19 CNS -26.8% | U251 CNS -23.4% | PC-3 prostate -15.1% | SK-MEL-5 melanoma -71.9% | UACC-62 melanoma -18.5% | SK-MEL-28 melanoma -35.4% | SK-MEL-2 melanoma -40% | EKVX NSCLC -4.85% | SN12C renal -11.3% | TK-10 renal -12.6% | ACHN renal 2.95% | CAKI-1 renal 3.41% | A498 renal -18.6% | MOLT-4 leukemia -6.36%

COc1ccc2c(c1)c(-c1cc(N)n3nc(-c4cn(C)c5ccccc45)cc3n1)cn2C
active: HCT-15 colon -80.1% | HT29 colon -64.6% | SNB-75 CNS -66.3% | SNB-19 CNS 4.07% | U251 CNS -80% | PC-3 prostate -20.5% | SK-MEL-5 melanoma -58.3% | LOX IMVI melanoma -87.1% | SK-MEL-28 melanoma -92.2% | SK-MEL-2 melanoma -92.4% | EKVX NSCLC -63.1% | SN12C renal -59.6% | UO-31 renal -88.3% | TK-10 renal -79% | ACHN renal -98.7% | CAKI-1 renal -77.4% | A498 renal -20.3% | CCRF-CEM leukemia -24.3% | MOLT-4 leukemia 0.804%

CC(C)CCNC(=O)N/C(N)=N/c1nc2ccccc2s1
inactive: HCT-15 colon 48.4% | HT29 colon 68.8% | SNB-75 CNS 82.2% | SNB-19 CNS 58.4% | U251 CNS 67.4% | PC-3 prostate 62.6% | SK-MEL-5 melanoma 15.8% | UACC-62 melanoma 59.2% | SK-MEL-2 melanoma 86.4% | EKVX NSCLC 28.3% | SN12C renal 73.6% | UO-31 renal 73.7% | TK-10 renal 88.3% | ACHN renal 58.4% | CAKI-1 renal 52.1% | A498 renal 116% | CCRF-CEM leukemia 59.1% | MOLT-4 leukemia 29.6%

C=C1CCC2C3(C)COC(c4ccccc4F)OC3CCC2(C)C1CC(O)C1=CCOC1=O (stereo not drawn)
inactive: SNB-75 CNS 43.9% | SNB-19 CNS 81.5% | U251 CNS 53.4% | PC-3 prostate 36.5% | SK-MEL-5 melanoma 65.8% | UACC-62 melanoma 73.6% | SK-MEL-28 melanoma 47.6% | SK-MEL-2 melanoma 17.2% | EKVX NSCLC 85.3% | SN12C renal 39.1% | UO-31 renal 11.7% | TK-10 renal 107% | CAKI-1 renal 66% | A498 renal 141% | MOLT-4 leukemia 48.9%
active: HCT-15 colon 9.86% | HT29 colon 8.43% | ACHN renal -23%

S=C(Nc1ccc(OCc2nc3ccccc3[nH]2)cc1)NC1CCCCC1
inactive: HCT-15 colon 106% | HT29 colon 102% | SNB-75 CNS 99.1% | SNB-19 CNS 94% | U251 CNS 97% | PC-3 prostate 95.8% | SK-MEL-5 melanoma 92.3% | UACC-62 melanoma 77.6% | SK-MEL-2 melanoma 123% | EKVX NSCLC 104% | SN12C renal 87.8% | UO-31 renal 96.8% | TK-10 renal 130% | ACHN renal 101% | CAKI-1 renal 100% | A498 renal 150% | CCRF-CEM leukemia 95% | MOLT-4 leukemia 98.3%

COc1ccc2[nH]c(O)c(N=NC(=O)COc3ccc(NC(=O)Nc4ccccc4)cc3)c2c1
inactive: HCT-15 colon 108% | HT29 colon 52.4% | SNB-75 CNS 31.6% | SNB-19 CNS 14.6% | PC-3 prostate 40.5% | SK-MEL-5 melanoma 69.7% | UACC-62 melanoma 10.1% | SK-MEL-2 melanoma 43.6% | EKVX NSCLC 65.4% | SN12C renal 25% | UO-31 renal 94.5% | TK-10 renal 113% | ACHN renal 94.2% | CAKI-1 renal 82.5% | A498 renal 71.7% | MOLT-4 leukemia 77.1%
active: U251 CNS -4.75% | SK-MEL-28 melanoma 8.57%

CC(=O)Oc1ccc(/C=C/C(=O)N[C@@H](Cc2ccccc2)C(O)C(=O)NCc2ccccc2)cc1OC(C)=O (stereo partly drawn)
inactive: HCT-15 colon 78.1% | HT29 colon 113% | SNB-75 CNS 61.3% | SNB-19 CNS 83.5% | U251 CNS 73.8% | PC-3 prostate 76.9% | SK-MEL-5 melanoma 81.8% | SK-MEL-28 melanoma 88.4% | SK-MEL-2 melanoma 110% | EKVX NSCLC 90.6% | SN12C renal 90.8% | UO-31 renal 38.8% | TK-10 renal 76.9% | ACHN renal 85.5% | CAKI-1 renal 71.3% | A498 renal 115% | CCRF-CEM leukemia 44.9%

Reference: PubChem BioAssay (NCI)
